Test results from publication PMC11006913.

Columns and labels:
Assay in all cases: PBM; 200 nM protein, PBS
Details in all cases: dsDNA, one strand shown
HOXB4 [1] = biological target: HOXB4 (Homo sapiens, UniProt P17483 148-234)
HOXA4 [2] = biological target: HOXA4 (Homo sapiens, UniProt Q00056 201-287, W262R)
HOXB4 [3] = biological target: HOXB4 (Homo sapiens, UniProt P17483 148-234, V174I)
HOXA4 [4] = biological target: HOXA4 (Homo sapiens, UniProt Q00056 201-287)
HOXA7 [5] = biological target: HOXA7 (Homo sapiens, UniProt P31268 116-202)
HOXB6 [6] = biological target: HOXB6 (Homo sapiens, UniProt P17509 132-218, K202E)
HOXA2 [7] = biological target: HOXA2 (Homo sapiens, UniProt O43364 129-215, R185T)
HOXA4 [8] = biological target: HOXA4 (Homo sapiens, UniProt Q00056 201-287, R217L)
HOXA2 [9] = biological target: HOXA2 (Homo sapiens, UniProt O43364 129-215, R185K)
VAX1 [10] = biological target: VAX1 (Homo sapiens, UniProt Q5SQQ9 86-172)
VAX1 [11] = biological target: VAX1 (Homo sapiens, UniProt Q5SQQ9 86-172, T142I)
HOXA2 [12] = biological target: HOXA2 (Homo sapiens, UniProt O43364 129-215, Y150S)
HOXA7 [13] = biological target: HOXA7 (Homo sapiens, UniProt P31268 116-202, W177C)
HOXA4 [14] = biological target: HOXA4 (Homo sapiens, UniProt Q00056 201-287, W262F)
HOXA2 [15] = biological target: HOXA2 (Homo sapiens, UniProt O43364 129-215)
VAX1 [16] = biological target: VAX1 (Homo sapiens, UniProt Q5SQQ9 86-172, K157R)
HOXB6 [17] = biological target: HOXB6 (Homo sapiens, UniProt P17509 132-218)
NKX2-6 = biological target: T1, NKX2-6 (Homo sapiens, UniProt A6NCS4 118-204, R150C)
T1 sequence: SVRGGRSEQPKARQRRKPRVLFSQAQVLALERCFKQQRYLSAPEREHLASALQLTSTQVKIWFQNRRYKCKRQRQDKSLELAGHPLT

ALX3 [18] = biological target: ALX3 (Homo sapiens, UniProt O95076 139-225, N203Q)
ALX3 [19] = biological target: ALX3 (Homo sapiens, UniProt O95076 139-225)
ALX3 [20] = biological target: ALX3 (Homo sapiens, UniProt O95076 139-225, L168Q)
ALX3 [21] = biological target: ALX3 (Homo sapiens, UniProt O95076 139-225, L168V)
ALX3 [22] = biological target: ALX3 (Homo sapiens, UniProt O95076 139-225, N203S)
Sequence of ALX3 (Homo sapiens, UniProt O95076 139-225, N203S) (O95076 139-225 N203S): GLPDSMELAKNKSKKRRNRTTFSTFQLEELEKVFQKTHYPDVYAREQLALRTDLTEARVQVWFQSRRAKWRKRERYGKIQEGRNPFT

Sequence of HOXA4 (Homo sapiens, UniProt Q00056 201-287, R217L) (Q00056 201-287 R217L): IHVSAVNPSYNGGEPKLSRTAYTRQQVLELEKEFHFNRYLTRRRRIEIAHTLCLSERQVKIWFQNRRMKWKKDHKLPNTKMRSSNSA
Sequence of HOXA4 (Homo sapiens, UniProt Q00056 201-287) (Q00056 201-287): as the sequence (Q00056 201-287 R217L) above, with L17R counted along it
Sequence of HOXA2 (Homo sapiens, UniProt O43364 129-215, R185K) (O43364 129-215 R185K): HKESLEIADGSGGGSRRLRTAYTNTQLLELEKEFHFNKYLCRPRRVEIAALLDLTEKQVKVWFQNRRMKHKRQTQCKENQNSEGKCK
Sequence of VAX1 (Homo sapiens, UniProt Q5SQQ9 86-172, K157R) (Q5SQQ9 86-172 K157R): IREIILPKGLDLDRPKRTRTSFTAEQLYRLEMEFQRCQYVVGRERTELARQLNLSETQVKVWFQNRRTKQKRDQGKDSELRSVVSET
Sequence of HOXB4 (Homo sapiens, UniProt P17483 148-234) (P17483 148-234): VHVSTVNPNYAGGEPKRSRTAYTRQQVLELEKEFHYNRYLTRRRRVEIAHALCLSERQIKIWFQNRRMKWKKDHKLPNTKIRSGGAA
Sequence of HOXA4 (Homo sapiens, UniProt Q00056 201-287, W262R) (Q00056 201-287 W262R): as the sequence (Q00056 201-287 R217L) above, with L17R, W62R counted along it
Sequence of HOXB4 (Homo sapiens, UniProt P17483 148-234, V174I) (P17483 148-234 V174I): as the sequence (P17483 148-234) above, with V27I counted along it
Sequence of VAX1 (Homo sapiens, UniProt Q5SQQ9 86-172, T142I) (Q5SQQ9 86-172 T142I): as the sequence (Q5SQQ9 86-172 K157R) above, with T57I, R72K counted along it
Sequence of HOXA2 (Homo sapiens, UniProt O43364 129-215) (O43364 129-215): as the sequence (O43364 129-215 R185K) above, with K57R counted along it
Sequence of HOXA2 (Homo sapiens, UniProt O43364 129-215, Y150S) (O43364 129-215 Y150S): as the sequence (O43364 129-215 R185K) above, with Y22S, K57R counted along it
Sequence of HOXA4 (Homo sapiens, UniProt Q00056 201-287, W262F) (Q00056 201-287 W262F): as the sequence (Q00056 201-287 R217L) above, with L17R, W62F counted along it
Sequence of VAX1 (Homo sapiens, UniProt Q5SQQ9 86-172) (Q5SQQ9 86-172): as the sequence (Q5SQQ9 86-172 K157R) above, with R72K counted along it
Sequence of HOXA2 (Homo sapiens, UniProt O43364 129-215, R185T) (O43364 129-215 R185T): as the sequence (O43364 129-215 R185K) above, with K57T counted along it
Sequence of ALX3 (Homo sapiens, UniProt O95076 139-225) (O95076 139-225): as the sequence (O95076 139-225 N203S) above, with S65N counted along it
Sequence of ALX3 (Homo sapiens, UniProt O95076 139-225, N203Q) (O95076 139-225 N203Q): as the sequence (O95076 139-225 N203S) above, with S65Q counted along it
Sequence of HOXA7 (Homo sapiens, UniProt P31268 116-202, W177C) (P31268 116-202 W177C): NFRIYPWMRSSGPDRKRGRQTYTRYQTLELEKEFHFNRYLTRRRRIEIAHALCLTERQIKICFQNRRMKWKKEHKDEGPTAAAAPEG
Sequence of ALX3 (Homo sapiens, UniProt O95076 139-225, L168V) (O95076 139-225 L168V): as the sequence (O95076 139-225 N203S) above, with L30V, S65N counted along it
Sequence of ALX3 (Homo sapiens, UniProt O95076 139-225, L168Q) (O95076 139-225 L168Q): as the sequence (O95076 139-225 N203S) above, with L30Q, S65N counted along it
Sequence of HOXA7 (Homo sapiens, UniProt P31268 116-202) (P31268 116-202): as the sequence (P31268 116-202 W177C) above, with C62W counted along it
Sequence of HOXB6 (Homo sapiens, UniProt P17509 132-218, K202E) (P17509 132-218 K202E): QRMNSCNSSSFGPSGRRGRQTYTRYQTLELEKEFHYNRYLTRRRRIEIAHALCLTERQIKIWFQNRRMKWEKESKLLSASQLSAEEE
Sequence of HOXB6 (Homo sapiens, UniProt P17509 132-218) (P17509 132-218): as the sequence (P17509 132-218 K202E) above, with E71K counted along it

What does the source list for TATTTAAA?
binding signal (HOXB4 [1]): 11.2 upbm affinity estimate (log intensity, higher = more binding, comparable within an allelic series); binding signal (HOXA4 [2]): 10.5 upbm affinity estimate (log intensity, higher = more binding, comparable within an allelic series); binding signal (HOXB4 [3]): 11.2 upbm affinity estimate (log intensity, higher = more binding, comparable within an allelic series); binding signal (HOXA4 [4]): 12 upbm affinity estimate (log intensity, higher = more binding, comparable within an allelic series)

Which results are given for ATAATGAC?
binding signal (HOXB4 [1]): 12.9 upbm affinity estimate (log intensity, higher = more binding, comparable within an allelic series); binding signal (HOXA4 [2]): 10.4 upbm affinity estimate (log intensity, higher = more binding, comparable within an allelic series); binding signal (HOXA7 [5]): 11.2 upbm affinity estimate (log intensity, higher = more binding, comparable within an allelic series); binding signal (HOXB6 [6]): 9.89 upbm affinity estimate (log intensity, higher = more binding, comparable within an allelic series); binding signal (HOXA2 [7]): 12.4 upbm affinity estimate (log intensity, higher = more binding, comparable within an allelic series); binding signal (HOXA4 [8]): 12.1 upbm affinity estimate (log intensity, higher = more binding, comparable within an allelic series); binding signal (HOXB4 [3]): 13.6 upbm affinity estimate (log intensity, higher = more binding, comparable within an allelic series); binding signal (HOXA2 [9]): 13.2 upbm affinity estimate (log intensity, higher = more binding, comparable within an allelic series); binding signal (HOXA4 [4]): 13.7 upbm affinity estimate (log intensity, higher = more binding, comparable within an allelic series); binding signal (VAX1 [10]): 12.6 upbm affinity estimate (log intensity, higher = more binding, comparable within an allelic series); binding signal (VAX1 [11]): 12.5 upbm affinity estimate (log intensity, higher = more binding, comparable within an allelic series); binding signal (HOXA2 [12]): 10.8 upbm affinity estimate (log intensity, higher = more binding, comparable within an allelic series); binding signal (HOXA7 [13]): 8.74 upbm affinity estimate (log intensity, higher = more binding, comparable within an allelic series); binding signal (HOXA4 [14]): 11.4 upbm affinity estimate (log intensity, higher = more binding, comparable within an allelic series); binding signal (HOXA2 [15]): 12.4 upbm affinity estimate (log intensity, higher = more binding, comparable within an allelic series); binding signal (VAX1 [16]): 12.3 upbm affinity estimate (log intensity, higher = more binding, comparable within an allelic series); binding signal (HOXB6 [17]): 11.7 upbm affinity estimate (log intensity, higher = more binding, comparable within an allelic series)

What does the source list for ACCGCCGG?
binding signal (HOXB4 [1]): 7.71 upbm affinity estimate (log intensity, higher = more binding, comparable within an allelic series); binding signal (HOXA4 [2]): 9.74 upbm affinity estimate (log intensity, higher = more binding, comparable within an allelic series); binding signal (HOXA2 [7]): 7.21 upbm affinity estimate (log intensity, higher = more binding, comparable within an allelic series); binding signal (HOXA4 [8]): 9.58 upbm affinity estimate (log intensity, higher = more binding, comparable within an allelic series); binding signal (HOXB4 [3]): 7.62 upbm affinity estimate (log intensity, higher = more binding, comparable within an allelic series); binding signal (NKX2-6): 9.49 upbm affinity estimate (log intensity, higher = more binding, comparable within an allelic series); binding signal (ALX3 [18]): 7.72 upbm affinity estimate (log intensity, higher = more binding, comparable within an allelic series); binding signal (HOXA2 [9]): 10.2 upbm affinity estimate (log intensity, higher = more binding, comparable within an allelic series); binding signal (HOXA4 [4]): 9.85 upbm affinity estimate (log intensity, higher = more binding, comparable within an allelic series); binding signal (ALX3 [19]): 7.95 upbm affinity estimate (log intensity, higher = more binding, comparable within an allelic series); binding signal (VAX1 [10]): 7.52 upbm affinity estimate (log intensity, higher = more binding, comparable within an allelic series); binding signal (ALX3 [20]): 7.7 upbm affinity estimate (log intensity, higher = more binding, comparable within an allelic series); binding signal (ALX3 [21]): 7.65 upbm affinity estimate (log intensity, higher = more binding, comparable within an allelic series); binding signal (VAX1 [11]): 7.48 upbm affinity estimate (log intensity, higher = more binding, comparable within an allelic series); binding signal (HOXA2 [12]): 10.4 upbm affinity estimate (log intensity, higher = more binding, comparable within an allelic series); binding signal (HOXA4 [14]): 9.75 upbm affinity estimate (log intensity, higher = more binding, comparable within an allelic series); binding signal (ALX3 [22]): 7.69 upbm affinity estimate (log intensity, higher = more binding, comparable within an allelic series); binding signal (HOXA2 [15]): 7.23 upbm affinity estimate (log intensity, higher = more binding, comparable within an allelic series); binding signal (VAX1 [16]): 7.38 upbm affinity estimate (log intensity, higher = more binding, comparable within an allelic series)

What does the source list for GGTAATGA?
binding signal (HOXB4 [1]): 12.9 upbm affinity estimate (log intensity, higher = more binding, comparable within an allelic series); binding signal (HOXA4 [2]): 10.4 upbm affinity estimate (log intensity, higher = more binding, comparable within an allelic series); binding signal (HOXA2 [7]): 12.1 upbm affinity estimate (log intensity, higher = more binding, comparable within an allelic series); binding signal (HOXA4 [8]): 11.9 upbm affinity estimate (log intensity, higher = more binding, comparable within an allelic series); binding signal (HOXB4 [3]): 13.6 upbm affinity estimate (log intensity, higher = more binding, comparable within an allelic series); binding signal (HOXA2 [9]): 13 upbm affinity estimate (log intensity, higher = more binding, comparable within an allelic series); binding signal (HOXA4 [4]): 13.5 upbm affinity estimate (log intensity, higher = more binding, comparable within an allelic series); binding signal (VAX1 [10]): 12.8 upbm affinity estimate (log intensity, higher = more binding, comparable within an allelic series); binding signal (VAX1 [11]): 12.6 upbm affinity estimate (log intensity, higher = more binding, comparable within an allelic series); binding signal (HOXA2 [12]): 10.8 upbm affinity estimate (log intensity, higher = more binding, comparable within an allelic series); binding signal (HOXA4 [14]): 11.2 upbm affinity estimate (log intensity, higher = more binding, comparable within an allelic series); binding signal (HOXA2 [15]): 12.1 upbm affinity estimate (log intensity, higher = more binding, comparable within an allelic series); binding signal (VAX1 [16]): 12.5 upbm affinity estimate (log intensity, higher = more binding, comparable within an allelic series)
